PubChem BioAssay (NCATS)
Records with an inconclusive call do not appear. A call without a number means that no potency is given here. The source made the active and inactive calls. Calls follow the shape of the dose curve; as a rule, active = well fitted curve in the direction sought with a large enough effect; inconclusive = small, poorly fitted or top-dose-only effect, or another doubt; inactive = no such curve, though single readings can be large; an effect the other way counts as inactive or inconclusive.

Columns and labels:
MCC-13 = test: qHTS assay to identify novel small-molecules to repurpose for Merkel cell carcinoma treatment (AID 1296009); settings: MCC and control cell lines, CellTiter-Glo viability, 72 h; series mostly up to 46 µM; also: nearly all actives have a fitted effect of over 60% in size
Method in brief: (§1)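 Cells were treated for 72 hr at 37 degree celsius with compounds in 8- or 11-point dose response. Viability was read by CellTiter-Glo luminescence, normalized to no-cell (cytotoxicity) and DMSO controls.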

MKL-1 = test: as above; settings: MCC and control cell lines, CellTiter-Glo viability, 72 h; series mostly up to 46 µM
Method in brief: as §1

MKL-2 = test: as above; settings: MCC and control cell lines, CellTiter-Glo viability, 72 h; series mostly up to 46 µM
Method in brief: as §1

UISO = test: as above; settings: MCC and control cell lines, CellTiter-Glo viability, 72 h; series mostly up to 46 µM
Method in brief: as §1

WaGa = test: as above; settings: MCC and control cell lines, CellTiter-Glo viability, 72 h; series mostly up to 46 µM
Method in brief: as §1

NIH3T3 = test: as above; settings: MCC and control cell lines, CellTiter-Glo viability, 72 h; at 44.8 µM (top of the series) unless noted
Method in brief: as §1

CASKI = test: Primary qHTS to identify gynecologic anti-cancer compounds using libraries of approved drugs and bioactive compounds (AID 1345084); settings: Gynecologic cancer cell panel viability, ATPlite luminescence, 48 h; series mostly up to 57.5 µM; also: nearly all actives have a fitted effect of over 55% in size
Method in brief: (§2)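 Cells, 1,000 per well, were allowed to settle for 16 h at 37 C before compound addition. Five concentrations were tested for 48 h, and viability was read by ATPlite luminescence after 15 min at room temperature.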

HeLa = test: as above; settings: Gynecologic cancer cell panel viability, ATPlite luminescence, 48 h; series mostly up to 57.5 µM
Method in brief: as §2

Hek293T = test: as above; settings: Gynecologic cancer cell panel viability, ATPlite luminescence, 48 h, control line for the selectivity index; series mostly up to 57.5 µM
Method in brief: as §2

OV90 = test: as above; settings: Gynecologic cancer cell panel viability, ATPlite luminescence, 48 h; series mostly up to 57.5 µM
Method in brief: as §2

PA-1 = test: as above; settings: Gynecologic cancer cell panel viability, ATPlite luminescence, 48 h; series mostly up to 57.5 µM
Method in brief: as §2

SKOV3 = test: as above; settings: Gynecologic cancer cell panel viability, ATPlite luminescence, 48 h; series mostly up to 57.5 µM
Method in brief: as §2

C33A = test: as above; settings: Gynecologic cancer cell panel viability, ATPlite luminescence, 48 h; series mostly up to 57.5 µM
Method in brief: as §2

Es-2 = test: as above; settings: Gynecologic cancer cell panel viability, ATPlite luminescence, 48 h; series mostly up to 57.5 µM
Method in brief: as §2

JEG-3 = test: as above; settings: Gynecologic cancer cell panel viability, ATPlite luminescence, 48 h; series mostly up to 57.5 µM
Method in brief: as §2

Tov112D = test: as above; settings: Gynecologic cancer cell panel viability, ATPlite luminescence, 48 h; series mostly up to 57.5 µM
Method in brief: as §2
Potency is read from the fitted curve at half-maximal effect.

Question: `Cc1noc(-c2ccc(CSCCC(=O)O)cc2)c1NC(=O)OC(C)c1ccccc1Cl` (stereo not drawn) was tested. Which Potency (MCC-13) did it give?
Answer: Its Potency is “inactive”.

Question: And the Potency (MKL-1)?
Answer: Its Potency is “inactive”.

Question: And the Potency (MKL-2)?
Answer: Its Potency is “inactive”.

Question: And the Potency (UISO)?
Answer: The Potency was “inactive”.

Question: What about the Potency (WaGa) of the same compound?
Answer: The Potency was “inactive”.

Question: `C[C@@H]1[C@H](C)CC[C@]2(C(=O)O)CC[C@]3(C)C(=CC[C@@H]4[C@@]5(C)C[C@@H](O)[C@H](O)[C@@](C)(CO)[C@H]5CC[C@]43C)[C@@H]12` was tested. Which Potency (MCC-13) did it give?
Answer: Its Potency is “inactive”.

Question: What about the Potency (MKL-1) of the same compound?
Answer: Its Potency is “inactive”.

Question: And the Potency (MKL-2)?
Answer: Its Potency is “inactive”.

Question: What about the outcome (NIH3T3) of the same compound?
Answer: Its outcome is “inactive”.

Question: And the Potency (UISO)?
Answer: Its Potency is “inactive”.

Question: What about the Potency (WaGa) of the same compound?
Answer: The Potency was “inactive”.

Question: How did the Potency (MCC-13) turn out when `OCc1ccccc1O[C@@H]1O[C@H](CO)[C@H](O)[C@H](O)[C@H]1O` was run?
Answer: The Potency was “inactive”.

Question: And the Potency (MKL-1)?
Answer: The Potency was “inactive”.

Question: What about the Potency (MKL-2) of the same compound?
Answer: Its Potency is “inactive”.

Question: What about the outcome (NIH3T3) of the same compound?
Answer: The outcome was “inactive”.

Question: What about the Potency (UISO) of the same compound?
Answer: The Potency was “inactive”.

Question: What about the Potency (WaGa) of the same compound?
Answer: Its Potency is “inactive”.

Question: For `C[C@H](NCc1ccc2c(c1)nc(NC(=O)c1ccc(-c3cn[nH]c3)s1)n2CCc1ccccc1)C(C)(C)C`, which Potency (MCC-13) is on record?
Answer: Its Potency is 10.5 µM (active).

Question: What about the Potency (MKL-1) of the same compound?
Answer: The Potency was 2.35 µM (active).

Question: What about the Potency (MKL-2) of the same compound?
Answer: Its Potency is 5.9 µM (active).

Question: And the Potency (UISO)?
Answer: Its Potency is 6.62 µM (active).

Question: And the Potency (WaGa)?
Answer: The Potency was 4.69 µM (active).

Question: What does the source list for `C=C(C)[C@@H]1CC[C@]2(C(=O)O)CC[C@]3(C)[C@H](CC[C@@H]4[C@@]5(C)CC[C@H](O)C(C)(C)[C@@H]5CC[C@]43C)[C@@H]12`?
Answer: Potency (MCC-13): inactive; Potency (MKL-1): inactive; Potency (MKL-2): inactive; Potency (UISO): inactive; Potency (WaGa): inactive

Question: For `CS(=O)(=O)N1CCc2c(-c3cnc(N)nc3)nc(N3CCOCC3)nc21`, which Potency (MCC-13) is on record?
Answer: The Potency was “inactive”.

Question: And the Potency (MKL-1)?
Answer: The Potency was “inactive”.

Question: What about the Potency (MKL-2) of the same compound?
Answer: The Potency was “inactive”.

Question: And the Potency (CASKI)?
Answer: Its Potency is 2 µM (active).

Question: What about the Potency (HeLa) of the same compound?
Answer: The Potency was 3.55 µM (active).

Question: What about the Potency (Hek293T) of the same compound?
Answer: Its Potency is 3.55 µM (active).

Question: What about the Potency (OV90) of the same compound?
Answer: The Potency was 4.47 µM (active).

Question: What about the Potency (PA-1) of the same compound?
Answer: Its Potency is 1.78 µM (active).

Question: And the Potency (SKOV3)?
Answer: Its Potency is 1.26 µM (active).

Question: Which Potency (MCC-13) does the source give for `CCN(CC)CCCCNc1ncc2c(n1)N(C)C(=O)N(c1c(Cl)c(OC)cc(OC)c1Cl)C2` here?
Answer: Its Potency is “inactive”.

Question: And the Potency (MKL-1)?
Answer: The Potency was “inactive”.

Question: And the Potency (WaGa)?
Answer: The Potency was “inactive”.

Question: `CCC[C@H]1C[C@H](C(=O)N[C@@H]([C@@H]2O[C@@H](SC)[C@@H](O)[C@@H](O)[C@@H]2O)[C@H](C)Cl)N(C)C1` was tested. Which Potency (MCC-13) did it give?
Answer: The Potency was “inactive”.

Question: What about the Potency (MKL-1) of the same compound?
Answer: Its Potency is “inactive”.

Question: And the Potency (MKL-2)?
Answer: The Potency was “inactive”.

Question: And the Potency (UISO)?
Answer: Its Potency is “inactive”.

Question: What about the Potency (WaGa) of the same compound?
Answer: The Potency was “inactive”.

Question: What about the Potency (C33A) of the same compound?
Answer: The Potency was “inactive”.

Question: And the Potency (CASKI)?
Answer: The Potency was “inactive”.

Question: And the Potency (Es-2)?
Answer: The Potency was “inactive”.

Question: What about the Potency (HeLa) of the same compound?
Answer: The Potency was “inactive”.

Question: What about the Potency (Hek293T) of the same compound?
Answer: Its Potency is “inactive”.

Question: And the Potency (JEG-3)?
Answer: Its Potency is “inactive”.

Question: What about the Potency (OV90) of the same compound?
Answer: Its Potency is “inactive”.

Question: What about the Potency (PA-1) of the same compound?
Answer: Its Potency is “inactive”.

Question: And the Potency (Tov112D)?
Answer: The Potency was “inactive”.

Question: Which Potency (MCC-13) does the source give for `O=C(CCCCCCC(=O)Nc1cccnc1)NO` here?
Answer: The Potency was 26.4 µM (active).

Question: And the Potency (MKL-1)?
Answer: The Potency was 7.43 µM (active).

Question: What about the Potency (MKL-2) of the same compound?
Answer: Its Potency is 1.87 µM (active).

Question: What about the Potency (UISO) of the same compound?
Answer: The Potency was 13.2 µM (active).

Question: And the Potency (WaGa)?
Answer: Its Potency is 2.35 µM (active).
